Screen size: about 310,000 compounds; about 14,000 (4.5%) showed an effect of 50% or more. The effect is printed as a negative number. What follows is part of a selection rich in strong results, with near analogues and random picks from the rest.
The compounds below were run against human ether-à-go-go-related gene (hERG) potassium channel (human, UniProt Q12809) (assay: primary screen, population patch clamp on CHO cells stably expressing hERG; higher = less effect of the substance).
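Note: peak tail current of the secondary pulse compared with the same well before compound.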

Sequence of human ether-à-go-go-related gene (hERG) potassium channel (Q12809 whole entry, looked up): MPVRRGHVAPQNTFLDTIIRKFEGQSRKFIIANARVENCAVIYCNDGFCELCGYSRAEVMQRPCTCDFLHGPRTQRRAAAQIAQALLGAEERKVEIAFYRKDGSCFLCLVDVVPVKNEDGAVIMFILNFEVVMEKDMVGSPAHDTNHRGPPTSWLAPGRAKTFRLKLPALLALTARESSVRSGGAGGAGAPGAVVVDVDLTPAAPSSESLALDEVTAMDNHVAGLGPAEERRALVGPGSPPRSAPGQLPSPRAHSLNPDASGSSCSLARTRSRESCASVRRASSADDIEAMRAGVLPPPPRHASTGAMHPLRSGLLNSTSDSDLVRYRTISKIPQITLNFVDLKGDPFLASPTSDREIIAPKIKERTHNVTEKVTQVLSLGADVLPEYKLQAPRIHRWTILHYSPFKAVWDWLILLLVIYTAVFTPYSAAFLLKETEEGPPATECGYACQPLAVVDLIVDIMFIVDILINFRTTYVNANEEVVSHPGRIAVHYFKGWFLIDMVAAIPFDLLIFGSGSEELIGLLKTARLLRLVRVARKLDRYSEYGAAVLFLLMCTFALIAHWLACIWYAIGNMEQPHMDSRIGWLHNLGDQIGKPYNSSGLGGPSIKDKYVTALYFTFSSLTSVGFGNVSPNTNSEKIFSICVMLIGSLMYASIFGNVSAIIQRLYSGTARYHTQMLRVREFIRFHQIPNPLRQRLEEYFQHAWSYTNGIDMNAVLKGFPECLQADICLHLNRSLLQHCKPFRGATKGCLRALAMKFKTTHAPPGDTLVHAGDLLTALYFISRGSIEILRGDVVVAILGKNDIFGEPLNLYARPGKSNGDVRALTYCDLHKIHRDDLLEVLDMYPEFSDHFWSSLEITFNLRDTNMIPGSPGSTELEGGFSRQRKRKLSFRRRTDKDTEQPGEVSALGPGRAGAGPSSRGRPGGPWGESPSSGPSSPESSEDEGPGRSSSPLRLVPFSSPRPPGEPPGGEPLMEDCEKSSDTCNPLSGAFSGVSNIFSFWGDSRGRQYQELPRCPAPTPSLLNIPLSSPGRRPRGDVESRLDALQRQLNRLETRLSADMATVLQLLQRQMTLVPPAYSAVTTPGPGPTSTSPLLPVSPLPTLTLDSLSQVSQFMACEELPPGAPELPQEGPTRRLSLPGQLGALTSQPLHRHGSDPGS

| Compound | hERG current change (%, negative = inhibition) at 10uM |
| --- | --- |
| O=C(NC1CCCC1)C1(c2ccccc2)CCN(S(=O)(=O)c2ccccc2)CC1 | -6.14% |
| O=C(O)/C=C/C(=O)NNC(=O)c1ccccc1Br | 2.8% |
| CCCCNC(=O)Cn1cnc2sc(C)c(S(=O)(=O)N3CCN(c4ccccc4OC)CC3)c2c1=O | 11.4% |
| Cc1cc(C)c(NC(=S)N(CCCN2CCN(C)CC2)Cc2cccs2)c(C)c1 | -43.9% |
| COC(=O)C1=CO[C@@H](C)[C@H]2CN3CC[C@]4(C(=O)Nc5ccccc54)[C@@H]3C[C@H]12 | 15.5% |
| CCOC(=O)C1=C(OCc2ccc(Cl)cc2)C2C=C(C)C=CC2N=C1 (stereo not drawn) | -69.1% |
| COc1ccc([C@H]2/C=C\CN(S(=O)(=O)c3ccc4ccccc4c3)[C@@H](C)C(=O)N2Cc2ccc(F)cc2)cc1 | 6.43% |
| Cc1cc(N2CCC(C)CC2)nc(-n2nc(C)cc2C)n1 | -30.3% |
| COC(=O)C1=C(C(=O)OC)[C@@H]2N(C)c3ccc(OC)cc3[C@@]23C[C@@H](C(=O)OC)N(C(=O)c2cccs2)C3=N1 | -68.3% |
| CCOC(=O)N1CCC(NC(=O)c2oc3c(F)cccc3c2C)CC1 | -15.4% |
| Cc1cc(/C=C(\C#N)C(=O)Nc2ccccc2)c(C)n1-c1cccnc1 | 8.27% |
| Cc1nn(C(=O)c2ccco2)c(C)c1CN1C(=O)c2ccccc2C1=O | -12.2% |
| Cc1ccc(CCNC(=O)C(C)n2nc(C)c3c(C)n(-c4ccccc4)nc3c2=O)cc1 (stereo not drawn) | -36.3% |
| CN(C(=O)CSc1nc2ccc([N+](=O)[O-])cc2s1)C1CCS(=O)(=O)C1 (stereo not drawn) | -55.9% |
| COc1cc(N(C)C)c([N+](=O)[O-])cc1C(=O)NC(C)CNc1ccc([N+](=O)[O-])cc1Cl (stereo not drawn) | -2.36% |
| COc1ccc(CCCC(=O)N/N=C\c2cccs2)cc1 | 27.2% |
| CCC(C)n1c(-c2cc(OC)c(OC)c(OC)c2)nc2nc3ccccc3nc21 (stereo not drawn) | -50.9% |
| Cc1ccc(-c2ccc(/C=N/NC(=O)CN3CCOCC3)o2)cc1[N+](=O)[O-] | -29.5% |
| O=S(=O)(NCCCCCNS(=O)(=O)c1ccccc1)c1ccccc1 | -2.98% |
| Cc1ccc2c(c1)N(C)/C(=C/c1cccc[n+]1C)S2.[I-] | -47.5% |
| O=C1CC2(CCCCCC2)Oc2ccc(Cl)cc21 | 9.01% |
| COC(=O)C1CCN(C(=O)/C=C/c2ccccc2)CC1 | 4.21% |
| O=C(NCc1ccccc1CN1CCCC1)c1cc2ccccc2o1 | -69.4% |
| Cc1cc(=O)oc2cc(OCC(=O)N3CCN(C(=O)C4COc5ccccc5O4)CC3)c(Cl)cc12 (stereo not drawn) | -48% |
| CSc1ccc(CN(C)CC(=O)Nc2ccccc2Br)cc1 | 17.3% |
| COc1ccc(CCNC(=O)C(C)n2nc(C)c3c(C)n(-c4ccc(C)cc4)nc3c2=O)c(OC)c1 (stereo not drawn) | -58.6% |
| CCCNC(=O)C/C(C)=N/NC(=O)COc1ccc(C)cc1Br | -20.9% |

| Compound | hERG current change (%, negative = inhibition) at 10uM |
| --- | --- |
| COc1cccc(NC(=O)c2ccc3c(c2)CCN3S(C)(=O)=O)c1 | 3.4% |
| Cn1c(N)c(C(=O)COC(=O)CSc2ccccc2)c(=O)n(C)c1=O | -33.6% |
| COc1ccc(C(=O)Oc2cccc(/C=N/NC(N)=S)c2)cc1 | 11.7% |
| COc1ccc(N2CCN(CC(=O)Nc3ccc(SC(F)F)cc3)CC2)cc1 | -76.6% |
| CCCn1c(/N=C/c2ccccc2O)nc2ccccc21 | 13.6% |
| CC(=O)NC(CC(=O)O)c1ccc([N+](=O)[O-])cc1 (stereo not drawn) | 10.6% |
| Cc1ccc(C(=O)N(C)c2ccc(OCC(=O)N3c4ccc(C)cc4C4CN(C)CCC43)cc2)cc1.Cl (stereo not drawn) | -25.5% |
| Cc1ccsc1C(=O)C1CCCN(Cc2ccc(O)cc2)C1 (stereo not drawn) | -22.9% |
| O=C(Cc1ccc([N+](=O)[O-])cc1)N1CCCCCC1 | -21.9% |
| COc1ccc(/C=N/NC(=O)c2ccccc2OC)cc1COc1ccccc1[N+](=O)[O-] | 8.94% |
| C=C(C)CN=C1NN=C(c2cc(C)n(-c3ccc(C)cc3)c2C)CS1 | 4.06% |
| CCNC(=O)C(=O)Nc1ccc([N+](=O)[O-])cc1 | 2.37% |
| COc1ccc(C2CC(c3cccs3)=NN2C(=O)CCC(=O)O)cc1 (stereo not drawn) | 10.5% |
| Cc1ccccc1NC(=O)CC1c2ccccc2CC(C)(C)N1C (stereo not drawn) | 4.03% |
| COCCCNC(=O)CN(c1ccc(Cl)c(Cl)c1)S(C)(=O)=O | -10.9% |
| O=C(CSCc1ccc([N+](=O)[O-])cc1)N/N=C/c1ccncc1 | -49.1% |
| COc1ccccc1NC(=O)C(=O)N(c1cccnc1)C(C(=O)NC(C)(C)C)c1ccccc1 (stereo not drawn) | 18.7% |
| CC(C)N1CC(C(=O)Nc2ccc(Br)c(Cl)c2)CC1=O (stereo not drawn) | -2.34% |
| CCN(CC)S(=O)(=O)c1ccc(C)c(NC(=O)Cn2cnc3cc([N+](=O)[O-])ccc3c2=O)c1 | -55.7% |
| Cc1onc(-c2ccccc2Cl)c1C(=O)N1CCN(C(=O)c2ccco2)CC1 | -16% |
| COc1cc(CC(=O)NNC(=O)c2cc(C)oc2C)cc(OC)c1OC | 24.1% |
| O=S(=O)(c1ccccc1)N(CC(O)CN1CCCC1)c1ccccc1 (stereo not drawn) | -19% |
| CCn1c(-c2ccc(N(C)C)cc2)nc2ccccc21 | -50.3% |
| Cc1cc(C)c(C#N)c(SCc2ccc([N+](=O)[O-])cc2)n1 | 15.9% |
| O=S(=O)(NCC1CCCO1)c1ccc(S(=O)(=O)N(Cc2ccc(F)cc2)C2CCCCC2)cc1 (stereo not drawn) | -2.39% |
| CCN(CC)c1cc(-c2ccccc2)ncn1.Cl | -16.5% |
| CCOC(=O)COc1ccc2c(c1)C(=O)CC1(CCN(C(C)=O)CC1)O2 | -19.7% |

Source: article PMC4336329 (PLoS ONE, 2015)
